We go through 40 compounds from PubChem BioAssay (EPA / NIEHS).

The AC50 is the midpoint of the concentration-response curve, whichever way the signal moves.

Records with an inconclusive call do not appear. The source made the active and inactive calls. Rule for the calls: active = hit-call score of the fitted dose curve at least 0.9, where 1 is the maximum; inconclusive = response in the unintended direction; inactive = score below 0.9.

human Peroxisome Proliferator-activated Receptor alpha (PPARa), PPARA (gene 5465), sequence (Q07869 whole entry, looked up): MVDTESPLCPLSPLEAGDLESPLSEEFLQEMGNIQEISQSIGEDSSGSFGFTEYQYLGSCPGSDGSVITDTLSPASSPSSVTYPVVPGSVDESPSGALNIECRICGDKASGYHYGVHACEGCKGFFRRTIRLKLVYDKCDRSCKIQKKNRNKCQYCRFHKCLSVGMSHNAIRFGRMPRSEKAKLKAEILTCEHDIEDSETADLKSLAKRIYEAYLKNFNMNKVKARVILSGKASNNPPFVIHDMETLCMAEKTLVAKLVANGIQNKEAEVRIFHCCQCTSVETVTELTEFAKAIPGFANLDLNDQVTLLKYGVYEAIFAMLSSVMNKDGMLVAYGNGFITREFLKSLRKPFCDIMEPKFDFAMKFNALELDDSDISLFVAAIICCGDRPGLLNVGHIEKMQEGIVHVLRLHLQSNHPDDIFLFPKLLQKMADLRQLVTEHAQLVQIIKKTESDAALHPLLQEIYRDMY

This experiment addresses human Peroxisome Proliferator-activated Receptor alpha (PPARa), PPARA (gene 5465) (UniProt Q07869). The experiment in a line: ATG_PPARa_TRANS: Attagene TRANS-FACTORIAL HepG2 Assay for human Peroxisome Proliferator-activated Receptor alpha (PPARa) (AID 2283001).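 For AC50: potency for gain of reporter signal over DMSO so agonist or activator.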 The protocol: ATG_TRANS is a cell-based, multiplexed-readout assay that uses HepG2, a human liver cell line, with measurements taken at 24 hours after chemical dosing in a 24-well plate.ATG_PPARa_TRANS is one of 30 assay component(s) measured or calculated from the ATG_TRANS assay. It is designed to make measurements of mRNA induction, a form of inducible reporter, as detected with fluorescence intensity signals by Reverse transcription polymerase chain reaction (RT-PCR) and Capillary electrophoresis technology.Data from the assay component ATG_PPARa_TRANS was analyzed into 1 assay endpoint. This assay endpoint, ATG_PPARa_TRANS, was analyzed in the positive analysis fitting direction relative to DMSO as the negative control and baseline of activity. Using a type of inducible reporter, measures of mRNA for gain-of-signal activity can be used to understand the reporter gene at the transcription factor-level as they relate to the gene PPARA. Furthermore, this assay endpoint can be referred to as a primary readout, because this assay has produced multiple assay endpoints where this one serves a reporter gene function. To generalize the intended target to other relatable targets, this assay endpoint is annotated to the nuclear receptor intended target family, where the subfamily is non-steroidal.
Human liver HepG2 cells are transiently transfected with multiple reporter transcription units (MRTUs) in 6-well plates using FuGene 6 reagent (Roche; 3 ml FuGene/1 mg DNA). The MRTU constructs are regulated by a cis-regulating element (promoter). […] A major difference between the CIS and TRANS system is that in CIS activities of endogenous TFs are measured, whereas the TRANS assay evaluates changes in activities of exogenous, chimeric NR-Gal4 proteins. […] At the end of 24 hour incubation, total RNA was isolated using TriZol reagent (Invitrogen). The isolated RNA is then reverse-transcribed using oligo(dT) primer and Mo-MLV reverse transcriptase (Invitrogen) with DNAse I (Ambion) treatment for 30 min. The one-tenth of the produced cDNA was amplified by PCR using Taq DNA polymerase (Invitrogen) and two reporter sequence-specific primers. The PCR products were fluorescently labeled by primer extension with 6-arboxyfluorescein (6-FAM) 5'-labeled reporter sequence-specific primer (2 min at 95 C, 20 s at 68 C and 10 min at 72 C) and these products were digested with 5U of HpaI (New England Biolabs) for 2h at 37 C. The fragments were purified using Qiaquick PCR columns (Qiagen), analyzed on an ABI 3130xL genetic analyzer (Applied Biosystems) with peak positions identified by using a set of X-rhodamine (ROX)-labeled MapMarker1000 molecular weight standards (BioVentures). The raw capillary electrophoresis data was processed using Attagraph software (Attagene).
With `COC(O)c1ccccc1` (stereo not given), the result was inactive. Consider `OCC(F)(F)C(F)(F)C(F)(F)C(F)(F)C(F)(F)C(F)(F)C(F)(F)C(F)(F)C(F)(F)C(F)(F)C(F)(F)F`, for which the outcome was inactive. On the same count and under the same terms, as for `Cc1cncc(C)c1`, the entry is “inactive”. As to `Cc1ccc2ccc3ccc(C)cc3c2c1`, the compound was called inactive. In the case of `Oc1c(Cl)cc(Cl)cc1Sc1cc(Cl)cc(Cl)c1O`, the AC50 was 11.1 µM (active). For the compound `Cc1ccc(S(=O)(=O)O)cc1`, the result was inactive. Turning to `c1ccc2c(c1)CCC2`, the result was inactive. As for `O=C(CCCN1CCC(O)(c2ccc(Cl)cc2)CC1)c1ccc(F)cc1`, the result was inactive.

With `CC(C)(C)c1ccc(O)c(O)c1`, the AC50 was 31.7 µM (active) [middle of 5 runs]. As to `O=C1c2ccc(O)c(O)c2C(=O)c2c(O)ccc(O)c21`, the compound was called inactive.

Take `CCCCCCCCC1CCC(=O)O1` (stereo not given): the result was inactive.

As to `O=C(Nc1ccc(Cl)c(Cl)c1)c1cc(Cl)cc(Cl)c1O`, the AC50 is 4.32 µM (active). Turning to `CC(=O)CC(C)C`, the compound was called inactive. For the compound `CCCCCCCCCCCC(=O)NCCCN(C)C`, the compound was called inactive. As for `CCCCC=O`, the outcome was inactive. The same measure, in the same setting: as for `C[C@]12CC[C@@H]3c4ccc(O)cc4CC[C@H]3[C@@H]1C[C@@H](O)[C@@H]2O`, the entry is “inactive”. For the compound `CCCCCc1ccc(O)cc1`, the call was inactive. Consider `CCCCCCOC(=O)c1ccc(O)cc1`, for which the AC50 was 63.7 µM (active). In the case of `c1cc[nH]c1`, the compound was called inactive. With `C=COC(=O)C(C)(C)CCCCCC`, the compound was classed as inactive. On the same count and under the same terms, as for `CC(C)(O)C(=O)c1ccccc1`, the entry is “inactive”. On to `CCCCCCCCCC=CCC1CC(=O)OC1=O` (stereo not given), for which the result was inactive.

For `Brc1cc(Br)c(Oc2c(Br)cc(Br)c(Br)c2Br)cc1Br`, the compound was classed as inactive. On to `Oc1cccc2c(O)cccc12`, for which the result was inactive. Still for that read-out and setting: to `O=C(F)C(F)(F)C(F)(F)C(F)(F)C(F)F` belongs “inactive”. Still for that read-out and setting: to `FC(F)(F)C1(F)C(F)(F)C(F)(F)C(F)(F)C1(F)F` belongs “inactive”; to `COc1cc([N+](=O)[O-])ccc1N`, “inactive”; to `CCN(CC)CC`, “inactive”. Consider `CCCCCCCCCCCCCCCC(=O)OC`, for which the outcome was inactive. Turning to `CCCCCCc1ccc(N)cc1`, the outcome was inactive.

For the compound `C[C@]12CC[C@@H]3c4ccc(O)cc4CC[C@H]3[C@@H]1CC[C@@H]2OC(=O)CCC1CCCC1`, the compound was classed as inactive. In the case of `CC1=NN(c2ccccc2)C(=O)C1`, the compound was classed as inactive.

Consider `C=CC(F)(F)C(F)(F)C(F)(F)C(F)(F)F`, for which the call was inactive. `CCCCC(CC)C(=O)O` (stereo not given): the compound was classed as inactive. Still for that read-out and setting: to `COCN(COC)c1nc(N(COC)COC)nc(N(COC)COC)n1` belongs “inactive”; to `OCCN1CN(CCO)CN(CCO)C1`, “inactive”.

In the case of `c1cc2cccc3c4cccc5cccc(c(c1)c23)c54`, the compound was called inactive. On the same count and under the same terms, to `CC(O)COc1ccccc1` (stereo not given) belongs “inactive”; to `Nc1ccn([C@@H]2O[C@H](CO)[C@@H](O)C2O)c(=O)n1` (stereo not given in full), “inactive”.

As to `N=C(N)c1ccc(OCCCCCOc2ccc(C(=N)N)cc2)cc1`, the outcome was inactive.
